Results filed as inconclusive are left out. A call without a number means that no potency is given here. Activity calls are given as the source filed them. Calls follow the shape of the dose curve; as a rule, active = well fitted cell-killing curve with a large enough effect in the repeat runs; inconclusive = weak or mixed curves, or effect the other way; inactive = flat fitted curve, though single readings scatter.
Assay: qHTS assay to identify small molecule agonists of the constitutive androstane receptor (CAR) signaling pathway - cell viability counter screen (AID 1224836); also: nearly all actives have a fitted effect of over 45% in size
Settings: HepG2-CYP2B6-hCAR viability, CellTiter-Fluor, 23 h, PK11195 added to every well; series mostly up to 92.4 µM
From the text: U.S. Tox21 Program National Center for Advancing Translational Sciences [NCATS] NIH Chemical Genomics Center [NCGC] U.S. Environmental Protection Agency [EPA] National Institutes of Environmental Health Sciences [NIEHS] National Toxicology Program [NTP] U.S. Food and Drug Administration [FDA] Tox21 Assay Overview: The constitutive androstane receptor (CAR) is a nuclear receptor which regulates multiple drug metabolizing enzymes (DMEs) and transporters. Activating CAR will generally increase the transcription and subsequent translation of CYP2B6 and CYP3A4. These two DMEs represent about 50% of the drug metabolizing potential in the body. […] Recently, there have also been studies performed indicating CARs role in energy metabolism and cancer therapy. Therefore, inducing CARs activity could have a potential effect on diabetes and cancer. Identifying environmental toxins and compounds which modulate CAR, through the use of the Tox21 10K compound collection, will be an important step in determining the toxicity and potential therapeutic effects these factors will have on the human body. To differentiate true CAR agonists from cytotoxic substances, the assay is multiplexed with a cell viability assay.
Tox21 Assay Protocol Summary: A double-stable (hCAR and CYP2B6-2.2kb) transfected cell line, derived from human hepatoma (HepG2) cells, was utilized for the duration of the quantitative high-throughput screens. The HepG2-CYP2B6-hCAR cells were dispensed at 2500 cells/4 uL/well in 1536-well white solid bottom plates using a Multidrop Combi. After the assay plates were incubated at 37 C/5% CO2 for 4 hrs, 23 nL of compounds at 15 concentrations (from 5-48 columns) or positive control (from 1 to 4 columns) were transferred to the assay plates using a Pintool station. One uL of PK11195 (final concentration = 0.75 uM) was added, using a Flying Reagent Dispenser, inside each well. After a 23 hr incubation period at 37 C/5% CO2, 1 uL of CellTiter-Fluor reagent was added into each well of the assay plates using a Flying Reagent Dispenser. The fluorescence intensity in the plates was then measured using a ViewLux plate reader.
Potency is read from the fitted curve at half-maximal effect.

SMILES | Potency
O=[N+]([O-])c1ccc(O)c([N+](=O)[O-])c1 | 30.8 µM (active)
CCC(C)c1ccc(O)cc1 (stereo not given) | inactive
Nc1ccc(Cl)c(Cl)c1 | inactive
O=C(O)CC[N+](=O)[O-] | inactive
COc1ccc(C=O)cc1 | inactive
CCN(N=O)C(N)=O | inactive
c1ccc(P(c2ccccc2)c2ccccc2)cc1 | inactive
Nc1ccncc1 | inactive
CCC(CC)Nc1c([N+](=O)[O-])cc(C)c(C)c1[N+](=O)[O-] | inactive
CCOc1cc(C=O)ccc1O | inactive
CCOc1cc(Oc2ccc(C(F)(F)F)cc2Cl)ccc1[N+](=O)[O-] | inactive
CCN(CC)N=O | inactive
c1cc(OCC2CO2)ccc1Cc1ccc(OCC2CO2)cc1 (stereo not given) | inactive
Nc1ccc(-c2ccccc2)cc1 | inactive
C=CCc1ccc2c(c1)OCO2 | inactive
c1nc[nH]n1 | inactive
N#CCCCl | inactive
C=CCc1ccc(OC)cc1 | inactive
Clc1nc(Cl)nc(Cl)n1 | inactive
CNC(=O)N(C)c1nnc(C(C)(C)C)s1 | inactive

SMILES | Potency
CCOC(=S)S | inactive
O=C(NC(=O)c1c(F)cccc1F)Nc1ccc(Cl)cc1 | inactive
CCCCOCCOP(=O)(OCCOCCCC)OCCOCCCC | inactive
CCOP(=S)(OCC)O/N=C(\C#N)c1ccccc1 | inactive
Cc1cc(C)cc(C)c1 | inactive
Nc1ccc(-c2ccc(N)c(N)c2)cc1N | inactive
CCCCC(CC)COC(=O)Cl (stereo not given) | inactive
Cc1ccc(N)c(N)c1 | inactive
Oc1cc(Cl)ccc1Cl | inactive
C=CC(=O)OCCO | inactive
CCCCCCCCOC(=O)c1ccccc1C(=O)OCCCCCCCC | inactive
O=Cc1ccco1 | inactive
c1ccc(NNc2ccccc2)cc1 | inactive
CC(C)=CC1C(C(=O)OCc2coc(Cc3ccccc3)c2)C1(C)C (stereo not given) | inactive
CC(C)(c1cc(Cl)c(O)c(Cl)c1)c1cc(Cl)c(O)c(Cl)c1 | inactive
CCOC(=O)C(C)OC(=O)c1cc(Oc2ccc(C(F)(F)F)cc2Cl)ccc1[N+](=O)[O-] (stereo not given) | inactive
Nc1cccnc1 | inactive
CC(C)(C)c1ccccc1O | inactive
Oc1c(Cl)c(Cl)c(Cl)c(Cl)c1Cl | inactive
N[C@@H](Cc1ccc(N(CCCl)CCCl)cc1)C(=O)O | inactive

From PubChem BioAssay (Tox21)
